Measurements published in the supplement of paper PMC10849652.
The full data set covers some 8,800 targets. This sample favours those with a hit. About 0.5% of all pairs of compound and target were hits.

Columns and labels:
Test in all cases: log2 fold change, soluble protein after heating vs DMSO (PISA); higher = thermal stabilisation; K562 lysate, 10 uM; active = over 0.2 and 3.5 SD of the protein, either way, in both replicates (recomputed)
[1] = compound: C1=CC=C(C=C1)[C@H](COC2=CC3=C(C=C2)NC(=O)N3)NC(=O)C4=CC=CN(C4=O)CC5=CC(=C(C=C5)F)F
Method in brief: (§1)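 A 30 min treatment with 10 μM compound was applied to crude K562 extract at 1 mg/mL protein in PBS pH 7.4 with 1 mM MgCl2. Heating for 3 min spanned 48°C-58°C, after which aliquots were pooled, adjusted to 0.5% NP-40 at 4°C and spun at 21,000xg for 90 min. TMTpro 16plex LC-MS/MS of the supernatant, with channel sums equalised, gave values recorded as log-two fold change in thermal stability against solvent controls, from duplicates.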

[2] = compound: CC1=C(SC2=C1C(=N[C@H](C3=NN=C(N32)C)CC(=O)N)C4=CC=C(C=C4)Cl)C
Method in brief: as §1

[3] = compound: CC1=C2C(=CC=C1)N=C(N(C2=O)C3=CC=CC=C3C)CN4C=NC5=C(N=CN=C54)N
Method in brief: as §1

[4] = compound: Cc1sc2c(c1C)C(c1ccc(Cl)cc1)=N[C@@H](CC(=O)OC(C)(C)C)c1nnc(C)n1-2
Method in brief: as §1

[5] = compound: c1ccc([C@@H]2C[C@H]2NC2CCNCC2)cc1
Method in brief: as §1

Measured: log2 fold change

RPS4X (UniProt P62701)
inactive: [1] 0.02 | [2] 0.029 | [3] -0.009 | [4] 0.044 | [5] 0.066

RPS18 (UniProt P62269)
inactive: [1] -0.009 | [2] 0.046 | [3] 0.024 | [4] -0.003 | [5] -0.075

RBBP7 isoform 2 (UniProt Q16576)
inactive: [1] -0.012 | [2] -0.009 | [3] -0.03 | [4] -0.01 | [5] -0.033

SBF1 isoform 4 (UniProt O95248)
inactive: [1] -0.08 | [2] 0.001 | [3] -0.094 | [4] 0.092 | [5] 0.072

SEC61G (UniProt P60059)
UniProt P60059, sequence (P60059 whole entry, looked up): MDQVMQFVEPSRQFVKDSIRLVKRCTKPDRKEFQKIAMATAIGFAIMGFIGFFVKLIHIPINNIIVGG
inactive: [1] 0.269 | [2] -0.063 | [3] -0.016 | [4] -0.065 | [5] -0.225

RPAP1 (UniProt Q9BWH6)
inactive: [1] -0.006 | [2] 0.018 | [3] 0.015 | [4] -0.038 | [5] 0.028

RBBP8 isoform 2 (UniProt Q99708)
inactive: [1] -0.031 | [2] -0.133 | [3] 0.093 | [4] 0.046 | [5] -0.014

RAD51C (UniProt O43502)
inactive: [1] -0.028 | [2] 0.026 | [3] 0.078 | [4] -0.029 | [5] -0.004

RPL36AL (UniProt Q969Q0)
inactive: [1] 0.074 | [2] -0.049 | [3] -0.03 | [4] 0.274 | [5] 0.015

RBM8A (UniProt Q9Y5S9)
inactive: [1] 0.066 | [2] 0.01 | [3] -0.061 | [4] 0.084 | [5] 0.171

RNF113A (UniProt O15541)
UniProt O15541, sequence (O15541 whole entry, looked up): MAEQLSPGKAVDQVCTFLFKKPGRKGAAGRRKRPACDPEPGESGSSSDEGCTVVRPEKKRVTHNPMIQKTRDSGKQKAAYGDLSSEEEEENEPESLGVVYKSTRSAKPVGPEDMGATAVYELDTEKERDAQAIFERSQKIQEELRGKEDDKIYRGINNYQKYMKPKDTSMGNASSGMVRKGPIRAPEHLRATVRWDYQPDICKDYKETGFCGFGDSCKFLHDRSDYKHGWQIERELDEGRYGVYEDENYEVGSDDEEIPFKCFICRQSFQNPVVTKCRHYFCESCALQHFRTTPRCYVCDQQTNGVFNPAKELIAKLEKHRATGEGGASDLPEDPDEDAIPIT
inactive: [1] 0.047 | [2] -0.022 | [3] -0.018 | [4] -0.065 | [5] -0.066

RPL27 (UniProt P61353)
inactive: [1] 0.034 | [2] 0.031 | [3] 0.003 | [4] 0.008 | [5] 0.101

RBM42 (UniProt Q9BTD8)
inactive: [1] -0.014 | [2] -0.003 | [3] 0.107 | [4] 0.103 | [5] -0.006

RNASEH2B (UniProt Q5TBB1)
UniProt Q5TBB1, sequence (Q5TBB1 whole entry, looked up): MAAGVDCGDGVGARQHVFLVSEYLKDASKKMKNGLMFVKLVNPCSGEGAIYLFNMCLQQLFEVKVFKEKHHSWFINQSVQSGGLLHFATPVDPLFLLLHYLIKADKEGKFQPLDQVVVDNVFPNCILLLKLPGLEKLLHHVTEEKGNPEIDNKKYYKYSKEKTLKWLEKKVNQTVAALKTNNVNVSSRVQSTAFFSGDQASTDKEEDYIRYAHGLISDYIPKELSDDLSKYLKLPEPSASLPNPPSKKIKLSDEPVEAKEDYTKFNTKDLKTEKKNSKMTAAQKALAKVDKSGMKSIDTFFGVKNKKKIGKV
inactive: [1] 0.056 | [2] -0.008 | [3] -0.032 | [4] 0.038 | [5] 0.049

RDH10 (UniProt Q8IZV5)
inactive: [1] 0.147 | [2] 0.018 | [3] 0.006 | [4] -0.051 | [5] -0.06

RINT1 (UniProt Q6NUQ1)
inactive: [1] -0.021 | [2] -0.008 | [3] 0.019 | [4] -0.008 | [5] 0.026

RECQL5 (UniProt O94762)
inactive: [1] -0.081 | [2] 0.014 | [3] 0.011 | [4] -0.174 | [5] 0.064

RIC1 (UniProt Q4ADV7)
inactive: [1] -0.086 | [2] 0.186 | [3] 0 | [4] 0.081 | [5] 0.138

RAE1 (UniProt P78406)
inactive: [1] -0.022 | [2] -0.081 | [3] -0.005 | [4] 0.07 | [5] -0.022

RRM1 (UniProt P23921)
inactive: [1] 0.014 | [2] 0.028 | [3] 0.042 | [4] 0.028 | [5] 0.004

RIOK1 (UniProt Q9BRS2)
inactive: [1] -0.026 | [2] -0.031 | [3] -0.003 | [4] -0.006 | [5] -0.015

RSU1 (UniProt Q15404)
inactive: [1] 0.056 | [2] 0.004 | [3] -0.004 | [4] -0.017 | [5] 0.157

RARS (UniProt P54136)
inactive: [1] -0.014 | [2] 0.038 | [3] 0.024 | [4] 0.028 | [5] 0.091

REXO4 (UniProt Q9GZR2)
inactive: [1] 0.009 | [2] -0.003 | [3] 0.029 | [4] 0.051 | [5] 0.138

RAD50 isoform 2 (UniProt Q92878)
UniProt Q92878, sequence (Q92878 whole entry, looked up): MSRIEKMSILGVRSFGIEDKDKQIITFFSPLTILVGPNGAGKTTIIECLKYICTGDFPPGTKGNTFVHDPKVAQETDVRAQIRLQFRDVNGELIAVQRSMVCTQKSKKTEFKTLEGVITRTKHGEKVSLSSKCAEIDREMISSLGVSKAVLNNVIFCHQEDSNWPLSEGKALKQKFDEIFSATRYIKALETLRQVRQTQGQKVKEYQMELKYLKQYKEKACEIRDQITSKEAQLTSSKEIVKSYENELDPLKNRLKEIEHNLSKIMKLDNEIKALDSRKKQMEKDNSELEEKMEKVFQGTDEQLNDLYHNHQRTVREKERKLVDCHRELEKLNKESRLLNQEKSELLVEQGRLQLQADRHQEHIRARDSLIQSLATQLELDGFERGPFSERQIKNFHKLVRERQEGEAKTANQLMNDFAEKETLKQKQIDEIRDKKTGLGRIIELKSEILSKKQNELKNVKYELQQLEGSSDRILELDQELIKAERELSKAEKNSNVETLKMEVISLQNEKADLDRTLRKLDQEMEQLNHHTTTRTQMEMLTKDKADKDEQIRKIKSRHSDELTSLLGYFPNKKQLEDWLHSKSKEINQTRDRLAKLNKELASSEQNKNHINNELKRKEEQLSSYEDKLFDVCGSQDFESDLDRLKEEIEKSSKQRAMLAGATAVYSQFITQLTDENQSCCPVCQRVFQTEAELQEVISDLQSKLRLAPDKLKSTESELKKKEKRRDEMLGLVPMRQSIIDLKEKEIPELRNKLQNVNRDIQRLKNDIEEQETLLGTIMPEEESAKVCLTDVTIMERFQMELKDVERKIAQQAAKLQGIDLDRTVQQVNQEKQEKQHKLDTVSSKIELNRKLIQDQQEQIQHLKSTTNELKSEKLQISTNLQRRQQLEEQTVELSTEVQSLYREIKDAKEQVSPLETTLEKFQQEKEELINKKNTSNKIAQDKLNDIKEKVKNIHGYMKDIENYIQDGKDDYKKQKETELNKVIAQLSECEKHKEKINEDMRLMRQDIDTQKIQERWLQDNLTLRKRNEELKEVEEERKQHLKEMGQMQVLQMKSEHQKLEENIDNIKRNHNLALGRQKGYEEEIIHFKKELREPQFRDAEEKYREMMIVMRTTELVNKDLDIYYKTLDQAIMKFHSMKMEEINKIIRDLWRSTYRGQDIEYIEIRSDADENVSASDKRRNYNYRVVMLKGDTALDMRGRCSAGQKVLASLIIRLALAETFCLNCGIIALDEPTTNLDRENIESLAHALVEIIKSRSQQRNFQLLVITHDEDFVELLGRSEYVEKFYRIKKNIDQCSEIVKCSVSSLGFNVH
inactive: [1] -0.002 | [2] -0.031 | [3] 0.004 | [4] 0.008 | [5] 0.009

SAP30 (UniProt O75446)
UniProt O75446, sequence (O75446 whole entry, looked up): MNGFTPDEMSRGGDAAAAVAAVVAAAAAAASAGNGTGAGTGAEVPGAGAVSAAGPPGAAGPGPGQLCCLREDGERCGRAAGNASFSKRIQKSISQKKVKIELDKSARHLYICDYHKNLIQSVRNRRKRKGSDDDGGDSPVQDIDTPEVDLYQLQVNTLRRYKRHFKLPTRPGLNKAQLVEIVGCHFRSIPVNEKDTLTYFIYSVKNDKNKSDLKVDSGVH
inactive: [1] 0.029 | [2] -0.029 | [3] 0.009 | [4] 0.014 | [5] -0.026

RFC2 (UniProt P35250)
inactive: [1] -0.009 | [2] 0.006 | [3] -0.008 | [4] 0.043 | [5] -0.033

SDHA (UniProt P31040)
UniProt P31040, sequence (P31040 whole entry, looked up): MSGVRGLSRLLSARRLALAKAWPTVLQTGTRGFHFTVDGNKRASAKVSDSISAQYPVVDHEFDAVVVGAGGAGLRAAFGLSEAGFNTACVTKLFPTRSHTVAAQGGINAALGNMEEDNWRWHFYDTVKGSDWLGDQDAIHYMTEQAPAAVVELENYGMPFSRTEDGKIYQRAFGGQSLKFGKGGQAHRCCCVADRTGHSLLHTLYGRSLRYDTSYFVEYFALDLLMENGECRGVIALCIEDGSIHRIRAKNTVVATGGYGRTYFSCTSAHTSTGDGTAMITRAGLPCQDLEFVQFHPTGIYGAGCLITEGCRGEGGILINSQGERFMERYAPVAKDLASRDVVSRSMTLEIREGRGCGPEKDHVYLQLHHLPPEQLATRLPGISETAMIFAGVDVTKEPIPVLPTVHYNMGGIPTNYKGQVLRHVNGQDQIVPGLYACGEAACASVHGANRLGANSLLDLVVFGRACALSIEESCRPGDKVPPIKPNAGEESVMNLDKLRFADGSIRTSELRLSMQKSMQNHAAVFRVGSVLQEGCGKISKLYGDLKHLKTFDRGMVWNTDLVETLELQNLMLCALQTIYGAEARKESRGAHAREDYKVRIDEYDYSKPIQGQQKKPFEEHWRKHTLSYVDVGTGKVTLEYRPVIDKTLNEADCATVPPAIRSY
inactive: [1] 0.114 | [2] -0.012 | [3] -0.012 | [4] 0.005 | [5] -0.007

SAMHD1 (UniProt Q9Y3Z3)
inactive: [1] 0.005 | [2] 0.002 | [3] -0.018 | [4] 0.051 | [5] -0.002

RPLP0P6 (UniProt Q8NHW5)
inactive: [1] 0.052 | [2] -0.038 | [3] -0.002 | [4] -0.026 | [5] -0.027

RCC1 isoform 2 (UniProt P18754)
inactive: [1] 0.023 | [2] 0.026 | [3] -0.013 | [4] 0.045 | [5] 0.014

RNF168 (UniProt Q8IYW5)
inactive: [1] -0.008 | [2] -0.052 | [3] 0.017 | [4] 0.061 | [5] -0.068

RAPGEF4 (UniProt Q8WZA2)
UniProt Q8WZA2, sequence (Q8WZA2 whole entry, looked up): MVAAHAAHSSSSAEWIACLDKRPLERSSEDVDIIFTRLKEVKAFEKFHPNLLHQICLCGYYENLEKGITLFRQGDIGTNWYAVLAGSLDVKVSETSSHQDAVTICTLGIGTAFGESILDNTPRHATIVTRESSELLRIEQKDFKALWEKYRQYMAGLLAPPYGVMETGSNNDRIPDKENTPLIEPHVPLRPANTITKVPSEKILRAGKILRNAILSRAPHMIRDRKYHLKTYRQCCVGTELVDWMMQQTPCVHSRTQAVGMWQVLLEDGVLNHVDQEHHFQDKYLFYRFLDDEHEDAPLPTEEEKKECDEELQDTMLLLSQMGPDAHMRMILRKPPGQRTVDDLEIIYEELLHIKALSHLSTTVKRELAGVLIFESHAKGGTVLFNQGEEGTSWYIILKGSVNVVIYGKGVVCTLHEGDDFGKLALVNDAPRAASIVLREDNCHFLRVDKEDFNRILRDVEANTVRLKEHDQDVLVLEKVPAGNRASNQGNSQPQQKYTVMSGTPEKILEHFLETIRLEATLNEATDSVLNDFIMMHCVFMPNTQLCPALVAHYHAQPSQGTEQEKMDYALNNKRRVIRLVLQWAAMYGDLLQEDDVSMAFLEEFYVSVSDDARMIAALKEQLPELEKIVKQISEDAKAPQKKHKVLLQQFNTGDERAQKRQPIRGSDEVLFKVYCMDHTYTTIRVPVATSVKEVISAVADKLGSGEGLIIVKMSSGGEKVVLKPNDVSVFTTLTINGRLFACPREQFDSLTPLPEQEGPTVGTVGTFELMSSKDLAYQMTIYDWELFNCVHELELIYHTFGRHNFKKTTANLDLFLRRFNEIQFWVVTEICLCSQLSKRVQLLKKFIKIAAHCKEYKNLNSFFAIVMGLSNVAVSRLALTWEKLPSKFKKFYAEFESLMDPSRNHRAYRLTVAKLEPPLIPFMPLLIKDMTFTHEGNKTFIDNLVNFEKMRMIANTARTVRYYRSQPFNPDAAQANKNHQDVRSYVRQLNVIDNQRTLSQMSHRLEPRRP
inactive: [1] 0 | [2] 0.092 | [3] 0.06 | [4] -0.274 | [5] -0.558

SELENOK (UniProt Q9Y6D0)
UniProt Q9Y6D0, sequence (Q9Y6D0 whole entry, looked up): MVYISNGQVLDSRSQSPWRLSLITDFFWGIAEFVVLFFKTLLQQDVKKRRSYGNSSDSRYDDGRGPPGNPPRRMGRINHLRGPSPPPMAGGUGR
inactive: [1] 0.061 | [2] -0.074 | [3] -0.05 | [4] -0.181 | [5] -0.311

RNF181 (UniProt Q9P0P0)
UniProt Q9P0P0, sequence (Q9P0P0 whole entry, looked up): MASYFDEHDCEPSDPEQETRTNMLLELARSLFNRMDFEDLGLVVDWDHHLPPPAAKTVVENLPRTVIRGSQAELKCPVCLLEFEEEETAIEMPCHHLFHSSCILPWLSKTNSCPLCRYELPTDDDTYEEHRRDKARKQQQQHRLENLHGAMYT
inactive: [1] 0.03 | [2] -0.145 | [3] -0.031 | [4] 0.022 | [5] 0.066

RFC3 (UniProt P40938)
inactive: [1] -0.032 | [2] 0.003 | [3] 0.026 | [4] 0.055 | [5] 0.024

RPL37A (UniProt P61513)
inactive: [1] -0.009 | [2] 0 | [3] -0.031 | [4] 0.191 | [5] 0.166

RPL31 (UniProt P62899)
inactive: [1] 0.016 | [2] 0.013 | [3] -0.027 | [4] 0.041 | [5] -0.022

RRAGA (UniProt Q7L523)
inactive: [1] 0.024 | [2] -0.039 | [3] 0.01 | [4] -0.045 | [5] -0.036

SAR1B (UniProt Q9Y6B6)
UniProt Q9Y6B6, sequence (Q9Y6B6 whole entry, looked up): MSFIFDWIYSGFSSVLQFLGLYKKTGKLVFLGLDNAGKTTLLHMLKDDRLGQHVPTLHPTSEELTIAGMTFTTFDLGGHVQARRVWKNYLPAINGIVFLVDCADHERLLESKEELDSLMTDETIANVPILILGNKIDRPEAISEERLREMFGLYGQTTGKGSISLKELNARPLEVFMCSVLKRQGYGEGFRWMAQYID
inactive: [1] -0.006 | [2] -0.007 | [3] -0.01 | [4] -0.068 | [5] 0.052

RBM23 isoform 2 (UniProt Q86U06)
inactive: [1] -0.118 | [2] -0.084 | [3] 0.06 | [4] 0.011 | [5] -0.002

RNF213, A0A0A0MTC1
inactive: [1] -0.02 | [2] -0.007 | [3] 0.069 | [4] 0.004 | [5] 0.045

RTTN (UniProt Q86VV8)
inactive: [1] 0.089 | [2] -0.033 | [3] -0.289 | [4] 0.046 | [5] 0.024

SAR1A (UniProt Q9NR31)
UniProt Q9NR31, sequence (Q9NR31 whole entry, looked up): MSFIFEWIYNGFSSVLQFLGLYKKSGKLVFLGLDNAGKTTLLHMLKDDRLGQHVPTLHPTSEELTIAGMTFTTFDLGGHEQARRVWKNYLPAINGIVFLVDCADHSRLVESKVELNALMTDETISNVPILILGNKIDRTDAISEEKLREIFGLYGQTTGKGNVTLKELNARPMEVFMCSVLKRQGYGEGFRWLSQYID
inactive: [1] 0.066 | [2] 0.038 | [3] 0.005 | [4] -0.116 | [5] -0.009

RALGAPA1 isoform 6 (UniProt Q6GYQ0)
inactive: [1] -0.041 | [2] -0.072 | [3] 0.006 | [4] -0.063 | [5] -0.178

RAB3IL1 (UniProt E9PK89)
inactive: [1] -0.109 | [2] 0.057 | [3] 0.014 | [4] -0.189 | [5] -0.006

RPL28 (UniProt P46779)
inactive: [1] 0.042 | [2] -0.02 | [3] 0.001 | [4] -0.008 | [5] 0.041

RAC2 (UniProt P15153)
inactive: [1] -0.116 | [2] 0.043 | [3] -0.032 | [4] 0.067 | [5] 0.028

RNASEL (UniProt Q05823)
inactive: [1] 0.047 | [2] -0.041 | [3] 0.068 | [4] -0.004 | [5] 0.046

RAP1GAP isoform 4 (UniProt P47736)
inactive: [1] 0.019 | [2] -0.012 | [3] -0.019 | [4] -0.009 | [5] 0.007

RALGAPB (UniProt Q86X10)
inactive: [1] 0.029 | [2] 0.023 | [3] 0.085 | [4] -0.026 | [5] 0.006

SEH1L isoform 1 (UniProt Q96EE3)
UniProt Q96EE3, sequence (Q96EE3 whole entry, looked up): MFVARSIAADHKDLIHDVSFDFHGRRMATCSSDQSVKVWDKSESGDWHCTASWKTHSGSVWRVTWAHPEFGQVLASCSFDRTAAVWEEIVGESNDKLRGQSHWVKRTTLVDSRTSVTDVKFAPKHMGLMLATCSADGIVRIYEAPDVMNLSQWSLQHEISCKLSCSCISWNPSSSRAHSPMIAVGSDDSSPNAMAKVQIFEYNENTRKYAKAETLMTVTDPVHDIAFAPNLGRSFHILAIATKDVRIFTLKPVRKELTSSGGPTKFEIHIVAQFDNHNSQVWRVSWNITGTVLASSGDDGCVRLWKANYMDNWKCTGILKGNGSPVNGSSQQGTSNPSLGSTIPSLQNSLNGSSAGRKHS
inactive: [1] 0.016 | [2] 0.031 | [3] -0.045 | [4] -0.041 | [5] -0.028
